Holding throughout (test): yeast three-hybrid, YBZ-1, SC-Leu-His + 0.5 mM 3-AT, 4 days
Common to all, as to details: tags: N-Gal4 AD-HA kept; label: inside an RPR1-promoter hybrid RNA with tandem MS2 sites; ssRNA

One assay concerns the target PUM1 PUF domain R3-SPS (Homo sapiens, UniProt Q14671 828-1176, C935S;R936P;Q939S). The procedure, abridged: (§1)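 Sequencing with Illumina followed PCR amplification of the repeat regions from transformants grown four days on SC-Leu (input) or SC-Leu-His + 0.5 mM 3-AT (selection). The transformants were strain YBZ-1 with a LexA–MS2 coat fusion and a HIS3 reporter, carrying Pumilio-1 PUF domain libraries and matching RNA elements. The interaction score is the log change in variant frequency from input to selection, computed in log2 with a pseudocount of 1 for absent variants.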

For the next assay, the target named is PUM1 PUF domain R3-LFV (Homo sapiens, UniProt Q14671 828-1176, C935L;R936F;Q939V). The procedure, abridged: as §1
For a further assay, the target named is PUM1 PUF domain R3-LRS (Homo sapiens, UniProt Q14671 828-1176, C935L;Q939S). Summed up:
as §1

The next assay has as its target PUM1 PUF domain R1-NIG (Homo sapiens, UniProt Q14671 828-1176, S863N;R864I;Q867G). The procedure, abridged: as §1
The next assay concerns the target PUM1 PUF domain R1-GRR (Homo sapiens, UniProt Q14671 828-1176, S863G;Q867R). The procedure, abridged: as §1
For a further assay, the target named is T1, PUM1 PUF domain R6-SWK (Homo sapiens, UniProt Q14671 828-1176, N1043S;Y1044W;Q1047K).
T1 sequence: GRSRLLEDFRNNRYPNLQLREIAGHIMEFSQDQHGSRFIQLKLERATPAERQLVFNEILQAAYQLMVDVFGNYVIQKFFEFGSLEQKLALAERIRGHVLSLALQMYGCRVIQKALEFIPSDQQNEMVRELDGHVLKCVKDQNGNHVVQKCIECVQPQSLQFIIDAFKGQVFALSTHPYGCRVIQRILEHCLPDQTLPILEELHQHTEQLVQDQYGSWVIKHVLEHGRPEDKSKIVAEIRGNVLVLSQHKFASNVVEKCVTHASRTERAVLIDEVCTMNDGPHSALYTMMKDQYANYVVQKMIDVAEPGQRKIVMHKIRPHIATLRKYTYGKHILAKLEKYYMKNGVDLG
Summed up:
as §1

A further assay deals with T2, PUM1 PUF domain R6-RHR (Homo sapiens, UniProt Q14671 828-1176, N1043R;Y1044H;Q1047R).
T2 sequence: T1 sequence with S216R, W217H, K220R
Summed up:
as §1

For another assay, the target named is PUM1 PUF domain R5-FRD (Homo sapiens, UniProt Q14671 828-1176, C1007F;Q1011D). The procedure, abridged: as §1
The next assay has as its target PUM1 PUF domain R8-RRI (Homo sapiens, UniProt Q14671 828-1176, N1122R;Y1123R;Q1126I). Summed up: as §1
Another assay deals with PUM1 PUF domain R8-HYL (Homo sapiens, UniProt Q14671 828-1176, N1122H;Q1126L). The procedure, abridged: as §1

Changes are numbered by the printed parent chain.

In the case of “GGCUAGAACUAGUGGAUCCCCCGGCGCCCGGCGGCUCGAGCCCGGGUAAGUGUAAUUAGUCUGCAUGCCGCCGGGCGCCAUGCCUGCAGGUCGACUCUAGAAAACAUG”, the binding signal with PUM1 PUF domain R3-SPS was 1.47 log2 enrichment (interaction score); in the assay with PUM1 PUF domain R3-LFV, 4.09 log2 enrichment (interaction score); in the assay with PUM1 PUF domain R3-LRS, 1.26 log2 enrichment (interaction score).
As for “GGCUAGAACUAGUGGAUCCCCCGGCGCCCGGCGGCUCGAGCCCGGGUAAGUGUAAAUUGUCUGCAUGCCGCCGGGCGCCAUGCCUGCAGGUCGACUCUAGAAAACAUG”, the binding signal in the assay with PUM1 PUF domain R1-NIG is 3.06 log2 enrichment (interaction score); with PUM1 PUF domain R1-GRR, 2.59 log2 enrichment (interaction score).
Consider “GGCUAGAACUAGUGGAUCCCCCGGCGCCCGGCGGCUCGAGCCCGGGUAAGUGUAAGUAGUCUGCAUGCCGCCGGGCGCCAUGCCUGCAGGUCGACUCUAGAAAACAUG”, for which the binding signal is 5.59 log2 enrichment (interaction score) with PUM1 PUF domain R3-LFV and 4.15 log2 enrichment (interaction score) in the assay with PUM1 PUF domain R3-LRS.
Take “GGCUAGAACUAGUGGAUCCCCCGGCGCCCGGCGGCUCGAGCCCGGGUAAGUGUAAAUGGUCUGCAUGCCGCCGGGCGCCAUGCCUGCAGGUCGACUCUAGAAAACAUG”: the binding signal with PUM1 PUF domain R1-GRR is 1.78 log2 enrichment (interaction score).
As to “GGCUAGAACUAGUGGAUCCCCCGGCGCCCGGCGGCUCGAGCCCGGGUAAGUGAAAAUAGUCUGCAUGCCGCCGGGCGCCAUGCCUGCAGGUCGACUCUAGAAAACAUG”, the binding signal is 1.25 log2 enrichment (interaction score) with PUM1 PUF domain R6-SWK and 1.86 log2 enrichment (interaction score) with PUM1 PUF domain R6-RHR.
With “GGCUAGAACUAGUGGAUCCCCCGGCGCCCGGCGGCUCGAGCCCGGGUAAGUGUAAAUAGUCUGCAUGCCGCCGGGCGCCAUGCCUGCAGGUCGACUCUAGAAAACAUG”, the binding signal with PUM1 PUF domain R6-SWK was 6.97 log2 enrichment (interaction score); in the assay with PUM1 PUF domain R3-SPS, 3.13 log2 enrichment (interaction score); in the assay with PUM1 PUF domain R5-FRD, 1.06 log2 enrichment (interaction score); in the assay with PUM1 PUF domain R8-RRI it was 1.24 log2 enrichment (interaction score); with PUM1 PUF domain R3-LFV, 3.48 log2 enrichment (interaction score); with PUM1 PUF domain R6-RHR it was 3.36 log2 enrichment (interaction score).
As for “GGCUAGAACUAGUGGAUCCCCCGGCGCCCGGCGGCUCGAGCCCGGGUAAGUGUAAAUCGUCUGCAUGCCGCCGGGCGCCAUGCCUGCAGGUCGACUCUAGAAAACAUG”, in the assay with PUM1 PUF domain R1-GRR, the binding signal is 3.99 log2 enrichment (interaction score).
Consider “GGCUAGAACUAGUGGAUCCCCCGGCGCCCGGCGGCUCGAGCCCGGGUAAGUGUCAAUAGUCUGCAUGCCGCCGGGCGCCAUGCCUGCAGGUCGACUCUAGAAAACAUG”, for which the binding signal with PUM1 PUF domain R5-FRD is 2.84 log2 enrichment (interaction score).
With “GGCUAGAACUAGUGGAUCCCCCGGCGCCCGGCGGCUCGAGCCCGGGUAAGUGUAACUAGUCUGCAUGCCGCCGGGCGCCAUGCCUGCAGGUCGACUCUAGAAAACAUG”, the binding signal with PUM1 PUF domain R3-LFV is 2.66 log2 enrichment (interaction score).
For the sequence “GGCUAGAACUAGUGGAUCCCCCGGCGCCCGGCGGCUCGAGCCCGGGUAAGCGUAAAUAGUCUGCAUGCCGCCGGGCGCCAUGCCUGCAGGUCGACUCUAGAAAACAUG”, the binding signal with PUM1 PUF domain R8-RRI is 2.58 log2 enrichment (interaction score); with PUM1 PUF domain R8-HYL, 2.26 log2 enrichment (interaction score).

These data come from paper PMC8384837, “Expanding the binding specificity for RNA recognition by a PUF domain”.
